Data on 91 molecules can be found in PubChem BioAssay AID1209 (Sanford-Burnham Center for Chemical Genomics, 2008).

Several values for one entry are separate records, joined by “and”; a condition that tells them apart may be missing. Equal values may be shown once. The campaign covered roughly 190,000 compounds. About 810 (0.43%) were called active. The sample holds actives, similar compounds and a random draw of the others, so the mix is not that of the screen. Cut-off read from the data, not from the text of the source: active = inhibition above about 50%; inactive = the rest.

In the assay the target is Mannose-6-phosphate isomerase (Homo sapiens) (UniProt P34949). Description: inhibitors of human PMI, primary screen, biochemical, fluorescence intensity, coupled assay (AID 1209).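 Note: plate controls were DMSO vehicle for no effect and wells lacking substrate for full effect.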 Particulars: purified PMI enzyme, at 20 µM, stronger effect = higher value.
Sequence of Mannose-6-phosphate isomerase (Homo sapiens) (P34949 whole entry, looked up): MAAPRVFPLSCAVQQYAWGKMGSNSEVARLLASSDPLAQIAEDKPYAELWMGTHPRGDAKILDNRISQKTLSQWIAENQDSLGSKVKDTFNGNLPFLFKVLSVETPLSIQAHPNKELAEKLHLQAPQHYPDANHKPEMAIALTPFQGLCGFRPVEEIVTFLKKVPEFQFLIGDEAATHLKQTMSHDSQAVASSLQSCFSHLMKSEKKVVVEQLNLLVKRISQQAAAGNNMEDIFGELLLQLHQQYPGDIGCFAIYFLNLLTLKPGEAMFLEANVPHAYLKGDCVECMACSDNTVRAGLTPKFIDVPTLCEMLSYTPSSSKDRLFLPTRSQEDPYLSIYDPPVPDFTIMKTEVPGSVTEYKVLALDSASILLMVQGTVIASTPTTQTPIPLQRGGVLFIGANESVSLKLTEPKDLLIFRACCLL
`O=C(CCN1CCN(c2ccccc2F)CC1)c1ccc(Br)cc1`: the inhibition (usually the relative decrease from the control value, in per cent) is 59.8% (active). Under `CCOCCCNC(=O)C(c1ccc(C)cc1)N(Cc1cccs1)C(=O)c1ccccn1` (stereo unspecified) stands 0.7% (inactive); under `CC(C)NC(=O)COc1nncc2ccccc12`, 15.9% (inactive). With `CCN=c1scc(C)n1/N=C/c1cc(Br)c(O)c(Br)c1` the figure was -24.9% (inactive). With `O=C(NCc1ccc2c(c1)OCO2)c1cc(-c2ccccc2)on1`, the inhibition is 15.7% (inactive). With `NS(=O)(=O)c1ccc(NCc2c(F)cccc2Cl)cc1`, the inhibition is -1.9% (inactive). Under `CCOC(=O)CSc1nc2sccc2c(=O)[nH]1` stands 2.3% (inactive); under `C/C=C/c1c(F)c(F)c(Oc2ccc(C(=O)O)cc2)c(F)c1F`, -3.5% (inactive). In the case of `CC(C)CC(=O)N1CCN(Cc2ccc3c(c2)OCO3)CC1`, the inhibition is 3.6% (inactive). As for `COc1ccc(NS(=O)(=O)c2ccc(N3CCCC3)c(NC(=S)Nc3ccc(SC(F)F)cc3)c2)cc1`, the inhibition is 59% (active). For the molecule `COc1ccc(-c2n[nH]c(C)c2-c2ccc(Cl)cc2)c(O)c1OC`, the inhibition is 6.7% (inactive). On to `COc1cc(OC)c(C2CC(=O)N3CN(C)CSC3=C2C#N)cc1OC` (stereo unspecified), for which the inhibition is 59.9% (active). Under `O=C(Cn1cncn1)NCCCc1ccccc1` stands 4.2% (inactive); under `COc1cc2c(cc1OC)C1(Nc3c-2c(Cc2ccccc2)nn3-c2ccccc2)C(=O)Nc2ccccc21` (stereo unspecified), 9.3% (inactive). With `CC(C)OC(=O)c1cccc(C(=O)O)n1`, the inhibition is 21.8% (inactive). Under `CC(C)c1ccc(NC(=O)C2CC(=O)N=C(N)S2)cc1` (stereo unspecified) stands 7.7% (inactive); under `O=C1/C(=C/Nc2ccc3c(c2)OCO3)CCc2ccccc21`, 96.4% (active). Under `N#CC1=C2SCN(Cc3ccco3)CN2C(=O)CC1c1cccc2ccccc12` (stereo unspecified) stands 55% (active); under `Cc1cc(NC(=O)CCc2ccc(S(=O)(=O)N3CCOCC3)cc2)n(-c2ccccc2)n1`, -7% (inactive); under `Cc1ccc(-n2nnnc2SCC(=O)N2CCc3ccccc3C2)cc1`, -23.5% (inactive). With `COc1ccc(NC(=O)c2c(F)cccc2F)cc1S(=O)(=O)Nc1ccc(Br)cc1` the figure was 19.4% (inactive).

As for `Cc1cccc(-n2c(Cc3ccccc3)nnc2SCC(=O)N2CCOCC2)c1`, the inhibition was -6.7% (inactive). Regarding `c1ccc(N2CCN(c3c4c(nc5ncnn35)CCC4)CC2)cc1`, the inhibition is 68.8% (active). With `CCCN1CNC(=S)N(c2ccccc2OCC)C1`, the inhibition was -9.9% (inactive). With `O=C(CCc1ccccc1)OCC(=O)c1cccc([N+](=O)[O-])c1` the figure was 3.7% (inactive). Under `Cc1cccc(-n2c3nc(=O)[nH]c(=O)c-3cc3c(C)nn(-c4ccccc4)c32)c1` stands 6.4% (inactive); under `COc1cc(-c2nnc(SCc3cc(=O)oc4cc(C)ccc34)o2)cc(OC)c1OC`, 12.5% (inactive); under `CC(C)c1ccc(C2=C(O)c3ccccc3C(=O)C2=O)cc1`, -3.9% (inactive).

For the molecule `COC(=O)c1ccc(CN(C)S(=O)(=O)c2ccc(C)cc2)o1`, the inhibition is -1.6% (inactive). Under `O=[N+]([O-])C1=CC=C2C(=NC3(CCCCC3)N2O)C1=NCCO` stands 81.4% (active); under `CC(C)(C)N=C1C([N+](=O)[O-])=CC=C2C1=NC1(CCCCC1)N2O`, 76.2% (active).

`COc1ccccc1NS(=O)(=O)c1cc(NC(=O)C2CCCC2)ccc1N1CCOCC1`: the inhibition was 55.7% (active). Turning to `Nc1cc(C(=O)OCC(=O)NCc2ccco2)ccc1Cl`, the inhibition was -6.8% (inactive). Under `Clc1nssc1=Nc1ccc(Br)cc1` stands 81.6% (active); under `Cc1ccc2[nH]c(=O)c(CN(CC3CCCO3)C(=S)NCc3ccco3)cc2c1` (stereo unspecified), 17.8% (inactive); under `COc1cc(/C=N/Nc2ccc([N+](=O)[O-])cc2S(=O)(=O)N2CCOCC2)cc(OC)c1OC`, -6.8% (inactive). Under `Oc1c(/C=N/Nc2cccc3cccnc23)ccc2ccccc12` stands -30.2% (inactive). With `O=c1cc(CN2CCOCC2)c2c(ccc3ccccc32)o1` the figure was 1.2% (inactive); with `c1csc(-c2nn3c(C4COc5ccccc5O4)nnc3s2)c1` (stereo unspecified), 37.9% (inactive). In the case of `CCOc1ccc(C(=S)N2CCOCC2)cc1OCC`, the inhibition was -6.6% (inactive). In the case of `COc1ccc(S(=O)(=O)N2CCC(C(=O)NCc3ccccn3)CC2)cc1Cl`, the inhibition was 16.7% (inactive). Consider `O=C(NN=C1CCCC1)c1sc2ccccc2c1Cl`, for which the inhibition was -19.6% (inactive). With `O=C(Cn1nnc(-c2ccccc2)n1)OC1CCOC1=O` (stereo unspecified), the inhibition is -0.6% (inactive). Turning to `COc1ccc(N2CCC(CNC(=S)Nc3cccc(C)c3)C2)cc1` (stereo unspecified), the inhibition was 44.7% (inactive).

With `COc1ccccc1NS(=O)(=O)c1cc(NC(=O)C2CC2)ccc1N1CCOCC1`, the inhibition was 15% (inactive).

For `c1ccc2c(-c3nn[nH]n3)cccc2c1`, the inhibition was -8.6% (inactive). Turning to `CC(=O)Nc1ccc(NC(=S)Nc2ccc(F)cc2)cc1`, the inhibition was 3.2% (inactive). With `COc1ccc(-n2nc(C(=O)NCC(=O)NCc3ccco3)c3ccccc3c2=O)cc1` the figure was 0.1% (inactive); with `CN(Cc1ccncn1)C(=O)CC1C(=O)NCCN1Cc1cccc(Oc2ccccc2)c1` (stereo unspecified), 4.2% (inactive). Take `O=C(NCCN1CCN(C(=O)c2cccs2)CC1)C(=O)Nc1ccc(Br)cc1`: the inhibition was -0.2% (inactive). For the molecule `CCOC(=O)c1cc(-c2ccccc2)sc1NC(=O)c1cc(OC)c(OC)c(OC)c1`, the inhibition is 13% (inactive).

Regarding `CC(C)C(NC(=O)c1ccco1)C(=O)NCC(c1ccco1)N(C)C` (stereo unspecified), the inhibition was -3.6% (inactive). Take `C=CCN1C(=O)/C(=C/c2ccc(OC(C)=O)c(OCC)c2[N+](=O)[O-])SC1=S`: the inhibition was 41.3% (inactive). Consider `O=C(Nc1nc(-c2cccs2)cs1)c1cc2ccccc2oc1=O`, for which the inhibition was -3.3% (inactive). With `COc1ccc2nc(N=Nc3ccc(N(C)C)cc3)sc2c1` the figure was -5.8% (inactive); with `O=C(CCNc1ccc(Cc2ccncc2)cc1)c1ccc([N+](=O)[O-])cc1`, 64.4% (active); with `COc1ccc(C(=O)OCC[N+]2(C)CCCCC2)cc1`, 4.5% (inactive).

For the molecule `O=C(c1ccccc1)C(C(=O)N1CCc2ccccc2C1)n1ccccc1=O` (stereo unspecified), the inhibition is 8.6% (inactive). With `COc1cccc2cc(C(C)N(CCCN3CCOCC3)C(=S)Nc3cccc(C)c3)oc12` (stereo unspecified) the figure was 5.2% (inactive); with `COCCNC(=S)Nc1cccc2cnccc12`, 17.7% (inactive); with `Cc1ccc(/C=N/NC(=O)CN2CCN(S(=O)(=O)c3ccc(Br)cc3)CC2)s1`, 4.9% (inactive). With `COc1cc(-c2cc(=O)c3ccccc3o2)ccc1O` the figure was 5.9% (inactive); with `CC(=O)c1ccc(Nc2cc(C)nc3ccccc23)cc1`, 95.7% (active). `c1cnc2c(c1)ccc1cccnc12`: the inhibition is 5.7% (inactive) and 24.3% (inactive). On to `O=C(c1ccc(C(=O)N2CCCc3ccccc32)s1)N1CCCc2ccccc21`, for which the inhibition was -2.1% (inactive).

For the molecule `CCOC(=O)c1sc(=S)n2c1[nH]c(=O)c1ccc(C(=O)OC)cc12`, the inhibition is 68.6% (active). With `Cc1cccc(OCC(=O)N/N=C\c2cn(C)c3ccccc23)c1` the figure was 5.4% (inactive). `O=C1NC(=Nc2ccc(Cl)cc2)/C(=C/c2ccco2)S1`: the inhibition is 1.4% (inactive). In the case of `CC(C)(C)c1ccc(S(=O)(=O)O/N=C2/CCCCC2c2ccc([N+](=O)[O-])cc2[N+](=O)[O-])cc1` (stereo unspecified), the inhibition is 7.7% (inactive).

For `CCOc1cc(C(C#N)N2CCOCC2)ccc1OC` (stereo unspecified), the inhibition is 12% (inactive).

For the molecule `O=C(CSc1nc2ccc(Cl)cc2[nH]1)NCc1ccco1`, the inhibition is 1.5% (inactive). Consider `O=C(/N=C1\NC(=O)C(F)(C(F)(F)F)S1)NC1CCCCC1` (stereo unspecified), for which the inhibition is 74.7% (active).

With `N#Cc1c(NCCN)nc(NCc2ccccc2)c2c1CCN(Cc1ccccc1)C2`, the inhibition was 17.8% (inactive). With `O=C(O)CCCC(=O)Nc1cc([N+](=O)[O-])ccc1O` the figure was 9.3% (inactive); with `COC(=O)c1cc(=O)nc2sc(-c3ccc(F)cc3)nn12`, 72.4% (active); with `CCc1ccc2c(c1)CCCN2C(=O)c1ccccc1C(=O)O`, 0.4% (inactive).

For the molecule `O=Cc1cn(-c2ccc(F)cc2)c2ccccc12`, the inhibition was 4.3% (inactive).

With `COc1ccccc1-n1c(=S)[nH]c2c(sc(=S)n2-c2ccccc2)c1=O`, the inhibition was -4.5% (inactive). With `COC(=O)C1=C(C)NC(C)=C(C(=O)OC)C1c1ccccc1[N+](=O)[O-]` the figure was 83.1% (active). With `COc1c(Cl)cnn(-c2ccc(Cl)c(Cl)c2)c1=O` the figure was -2.9% (inactive); with `CC12CCC3(CO)COC(c4ccccc4O1)C2C3` (stereo unspecified), 3.4% (inactive).

Take `CCOC(=O)c1c(C)oc2c1c(C(c1ccncc1)N1CCOCC1)c(O)c1ccccc12` (stereo unspecified): the inhibition was 21% (inactive). With `CC(=O)Nc1ccc(N/C(C)=C/C(=O)c2cccnc2)cc1` the figure was -7.3% (inactive); with `Cc1ccc(Nc2nnns2)cc1`, 57.4% (active).

Consider `CCc1nc(SC)[nH]c(=O)c1C`, for which the inhibition was -10.9% (inactive). With `COc1ccc(Cc2nnc(NC(=O)c3c(-c4ccccc4)noc3C)s2)cc1` the figure was 12.3% (inactive); with `CN(Cc1cccnc1)Cc1cn(C)nc1-c1ccc(Oc2ccccc2)cc1`, 50.7% (active); with `COc1cccc(S(=O)(=O)N2CCOCC2)c1`, 1.2% (inactive). For `[N-]=[N+]=CC(=O)CNC(=O)[C@@H](Cc1ccccc1)N1C(=O)c2ccccc2C1=O`, the inhibition was -1.7% (inactive).

As for `COc1ccccc1N1CSC2=C(C#N)C(c3ccc(SC)cc3)CC(=O)N2C1` (stereo unspecified), the inhibition was -29.2% (inactive).

On to `Cc1cc(=O)n2ccsc2n1`, for which the inhibition was 7.1% (inactive).
